ALDH1A1 inh: inhibitors of human aldehyde dehydrogenase 1A1; P00352; Purified ALDH1A1, NADH fluorescence, propionaldehyde substrate; Potency, µM (highest dose often 75.3 µM), usual class: inhibitors; 220,000 tested, 7.3% active; AID 1030
Target sequence (P00352 whole entry, looked up): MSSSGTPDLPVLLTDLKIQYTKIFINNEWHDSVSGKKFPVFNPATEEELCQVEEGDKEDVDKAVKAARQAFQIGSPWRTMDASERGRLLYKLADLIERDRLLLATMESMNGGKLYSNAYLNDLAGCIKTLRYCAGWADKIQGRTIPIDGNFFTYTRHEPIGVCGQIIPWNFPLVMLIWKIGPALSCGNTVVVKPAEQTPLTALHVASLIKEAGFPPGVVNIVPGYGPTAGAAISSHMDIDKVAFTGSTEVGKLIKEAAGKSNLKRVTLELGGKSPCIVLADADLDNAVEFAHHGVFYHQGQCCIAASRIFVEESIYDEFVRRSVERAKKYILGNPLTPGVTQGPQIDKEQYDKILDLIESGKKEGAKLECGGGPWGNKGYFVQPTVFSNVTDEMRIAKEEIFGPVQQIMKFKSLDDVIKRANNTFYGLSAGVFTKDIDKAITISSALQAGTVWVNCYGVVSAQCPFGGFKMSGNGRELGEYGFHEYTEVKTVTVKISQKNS
PNC assembly inh: perinucleolar compartment assembly inhibition; 140,000 tested, 3.1% active; AID 2417; PC3M PTB-GFP, PNC prevalence imaging, 16 h; hits give low values; activity change (PNC), negative = inhibition, % at 10 µM;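 active = readout at or below -70, meaning at least 70% loss of cells showing the perinucleolar compartment, a nuclear body marking cancer cells; inconclusive = readout between -30 and a set limit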
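Read-out is percentage of cells bearing a perinucleolar compartment, from automated 20x imaging of fixed, Hoechst-stained PC3M PTB-GFP cells. Cells were seeded 4 h, then exposed 16 h to compound (23 nl of library stock) in duplicate plates.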
HPGD inh: HPGD (human) dehydrogenase inhibition | P15428 | purified HPGD, NADH fluorescence kinetic, PGE2 substrate | Potency, µM, actives largely listed as inhibitors | 150,000 tested, 4.3% active
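NADH formation kinetics: reaction with 30 uM PGE2 and 1 mM NAD+ (final), 20 nM enzyme, Tris-HCl pH 8 with Tween 20, after 15 min compound preincubation at room temperature. Fluorescence change, last versus first of five reads.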
Numbers stand for hits; . = inactive; ? = inconclusive; / = not tested or not shown; ! = not active in a repeat; [ ] = another dose, or the depositor's remark. Only some compounds are listed: those with a hit (about 11% of all), similar ones and a draw of the others. Unless noted, calls come from the whole dose curve; as a rule, active = well fitted inhibition curve with a large enough effect (not every such curve was filed as active); inconclusive = small, poorly fitted or top-dose-only effect, or another doubt; inactive = no such curve, though single readings can be large or run the other way.

SMILES	ALDH1A1 inh	PNC assembly inh	HPGD inh
CCCC[N+]12CCC(CC1)C(C(=O)c1cccs1)C2 (configuration not stated)	.	?	.
CCN(CC)C(=O)c1ccc(NC(=O)COc2ccc([N+](=O)[O-])cc2Cl)cc1	.	.	0.501µM
CC(=NCCN1CCOCC1)c1c(O)n(C2CCCCC2)c(=O)[nH]c1=O	14.1µM	.	.
C[C@@H](O)CN(CCN(C[C@@H](C)O)C[C@@H](C)O)C[C@@H](C)O.O=[N+]([O-])O.[Cu]	?	/	.
c1cc(CN2CC3(CCNCC3)C2)ccn1	.	/	.
O=[N+]([O-])c1ccc2nc(CCCc3nc4ccc([N+](=O)[O-])cc4[nH]3)[nH]c2c1	14µM	/	/
N[C@@H](Cc1ccccc1)P(=O)(O)O	.[13.5 µM]	/	.
O=C1CCC[C@H]2[C@H]3CCCN4CCCC(=CN12)[C@@H]34	.	/	.
CN(C)c1ccc(N)cc1	14µM	/	.
CCCCC(=O)N/N=C/c1c(O)n(C2CC2)c(=S)[nH]c1=O	.	.	.
N#CC(O[C@@H]1OC(COC2OC(CO)C(O)C(O)[C@@H]2O)C(O)C(O)C1O)c1ccccc1 (some centres not stated)	.	/	.
ClCC1CO1 (configuration not stated)	?	/	.
Oc1ccc2c3c1O[C@H]1c4oc5ccccc5c4C[C@@]4(O)C(C2)N(CC2CC2)CCC314 (some centres not stated)	.	/	.
CN(C)c1ccc(N=O)cc1	0.4µM	/	.
O=C(O)c1cccc2c1NC(c1cccc([N+](=O)[O-])c1)C1CC(Sc3ccccc3[N+](=O)[O-])C(Cl)C21 (configuration not stated)	3.55µM	/	/
O=C(CCN1CC2CCC(CC2)C1)c1cccs1	0.0708µM	/	.
C=CCN1C(=O)NC(=O)C(Cc2ccc(OC)c(OC)c2)C1=O (configuration not stated)	25.1µM	.	.
COC(=O)C1(C)C=C2C(=C(C)C(=O)C2C)CN1 (configuration not stated)	?	/	.
O=C1NC(=O)C2(Cc3ccccc3N3CCCC32)C(=O)N1c1cccc(Cl)c1 (configuration not stated)	?	.	.
COc1ccc(CCN(C)Cc2ccncc2)cc1OC	.	-91.5	.
COC(=O)CSC1=NP(=S)(SCC(=O)OC)N2CCCC2=C1C#N (configuration not stated)	?	-126.5	.
N[C@H](CCP(=O)(O)O)C(=O)O	.	/	.
CCCCn1c(O)c(C(C)=NCCN2CCOCC2)c(=O)[nH]c1=O	.	.	.
Cc1[nH]c2ccccc2c1/C=N/O	.	-85.9	12.6µM
COc1ccc(OC)c(-n2c(O)c(C=Nc3c(C)n(C)n(-c4ccccc4)c3=O)c(=O)[nH]c2=O)c1	.	.	.
SMILES	ALDH1A1 inh	PNC assembly inh	HPGD inh
COc1ccc(C(C)=O)cc1COC(=O)c1ccc2ccccc2n1	14.1µM	/	/
Cc1cc(OCC(=O)OC(C)(C)C)c2c3c(c(=O)oc2c1)CCC3	?	.	?
Cc1cc(OCc2nn[nH]n2)c2c3c(c(=O)oc2c1)CCCC3	?	.	/
O=c1cc(-c2ccc(O)c(O)c2)oc2cc(O)cc(O)c12	20µM	/	11µM!
C[N+]1(C)C2CC[C@H]1CC(OC(=O)[C@@H](CO)c1ccccc1)C2 (some centres not stated)	.[13.5 µM]	/	.
Oc1ccc(/C=N/NP(=S)(c2ccccc2)c2ccccc2)cc1	20µM	.	32µM
c1cc(N2CCCC3(CCNCC3)C2)ccn1	?	/	.
C=CCN1C[C@H](C)N([C@H](c2ccc(C(=O)N(CC)CC)cc2)c2cccc(O)c2)C[C@H]1C	.	/	11.2µM
CCOCCOC(C)=O	?	/	.
C[C@H]1[C@@H](O)[C@@H](C)/C=C\C=CCC\C=C/C=C\C=C/C=C[C@@H](O[C@H]2O[C@@H](C)[C@@H](O)[C@@H](N)[C@@H]2O)C[C@@H]2O[C@@](O)(C[C@@H](O)[C@H]2C(=O)O)C[C@@H](O)[C@@H](O)CC[C@@H](O)C[C@@H](O)C[C@@H](O)CC(=O)O[C@H]1C	.	/	.
CN1C(=O)C(Cc2cccc3ccccc23)C(=O)N(C)C1=O	?	.	.
Cc1ccc([N+](=O)[O-])cc1C	?	/	.
O=C1NC(=O)C(=Cc2cc3c(cc2[N+](=O)[O-])OCO3)C(=O)N1	15.8µM	/	/
CCN1C[C@]2(COC(=O)c3ccccc3N3C(=O)C[C@H](C)C3=O)CC[C@H](OC)[C@@]34[C@@H]5C[C@H]6[C@H](OC)[C@H]5[C@](O)(C[C@@H]6OC)[C@@](O)([C@@H](OC)[C@@H]23)[C@@H]14	.	/	.
CN(C)c1ccc(N=Nc2ccccc2)cc1	?	/	.
CC(=O)c1cn(Cc2ccc(C#N)cc2)c2ccccc12	.	/	/
C[C@@H]1O[C@H](C[N+](C)(C)C)C[C@@H]1O	.	/	/
CC(Oc1ccc(-c2ccccc2)cc1)C(=O)O (configuration not stated)	.	.	.
O=c1[nH]c(=S)n(C2CC2)c(O)c1C=NCCN1CCOCC1	.	/	/
Cc1cccc(N=Cc2c(O)n(-c3ccccc3C)c(=O)[nH]c2=O)c1	25.1µM	.	?
